Data as given in PMC4336329 (PLoS ONE, 2015).
The whole screen tested about 310,000 compounds, of which about 14,000 (4.5%) showed an effect of 50% or more. Effects have a minus sign here. What follows is part of a selection rich in strong results, with near analogues and random picks from the rest.

Target: human ether-à-go-go-related gene (hERG) potassium channel (human, UniProt Q12809)
Experiment: primary screen, population patch clamp on CHO cells stably expressing hERG; higher = less effect of the substance
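Note: peak tail current of the secondary pulse compared with the same well before compound.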

Chain of human ether-à-go-go-related gene (hERG) potassium channel (Q12809 whole entry, looked up): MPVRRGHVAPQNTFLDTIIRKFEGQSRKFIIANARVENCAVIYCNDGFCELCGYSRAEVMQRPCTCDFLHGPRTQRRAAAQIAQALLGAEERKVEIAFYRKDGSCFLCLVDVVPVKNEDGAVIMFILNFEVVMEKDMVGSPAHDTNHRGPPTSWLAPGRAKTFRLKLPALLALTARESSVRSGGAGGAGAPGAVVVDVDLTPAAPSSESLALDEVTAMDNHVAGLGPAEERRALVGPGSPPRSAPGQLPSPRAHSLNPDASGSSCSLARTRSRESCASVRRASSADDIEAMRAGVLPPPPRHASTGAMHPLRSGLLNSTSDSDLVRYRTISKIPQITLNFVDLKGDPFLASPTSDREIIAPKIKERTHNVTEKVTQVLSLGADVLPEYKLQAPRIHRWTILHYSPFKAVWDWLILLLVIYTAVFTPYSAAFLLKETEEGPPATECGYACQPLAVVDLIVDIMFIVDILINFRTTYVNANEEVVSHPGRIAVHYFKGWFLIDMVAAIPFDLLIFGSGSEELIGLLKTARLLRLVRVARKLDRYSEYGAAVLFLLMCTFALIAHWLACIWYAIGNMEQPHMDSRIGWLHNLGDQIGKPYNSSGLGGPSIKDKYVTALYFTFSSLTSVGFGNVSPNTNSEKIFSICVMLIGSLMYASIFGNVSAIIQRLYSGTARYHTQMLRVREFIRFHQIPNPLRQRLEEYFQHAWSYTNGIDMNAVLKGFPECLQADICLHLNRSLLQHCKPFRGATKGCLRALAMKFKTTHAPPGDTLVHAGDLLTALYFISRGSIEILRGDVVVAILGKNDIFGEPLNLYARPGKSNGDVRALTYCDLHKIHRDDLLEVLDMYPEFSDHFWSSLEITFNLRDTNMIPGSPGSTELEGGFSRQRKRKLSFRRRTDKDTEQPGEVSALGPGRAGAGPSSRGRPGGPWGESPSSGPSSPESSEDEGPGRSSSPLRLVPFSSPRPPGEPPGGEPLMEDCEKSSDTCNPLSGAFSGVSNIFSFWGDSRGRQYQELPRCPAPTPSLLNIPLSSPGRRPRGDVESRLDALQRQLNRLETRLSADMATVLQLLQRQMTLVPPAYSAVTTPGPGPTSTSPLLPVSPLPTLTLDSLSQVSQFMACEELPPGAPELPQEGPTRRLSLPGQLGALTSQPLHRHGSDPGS

| Structure (SMILES) | hERG current change (%, negative = inhibition) at 10uM [%] |
| --- | --- |
| CC(C)C[C@H]1CN=C(Nc2ccccc2)N1CCc1ccc(F)cc1 | -62.4 |
| CCCCSc1nnc(CCC)n1N | -2.49 |
| CCCCCCCCCCCCN1[C@@H](CC(=O)OC)c2cc(F)cc(F)c2S1(=O)=O | 11.1 |
| CCCOc1ccc(C(C)=O)cc1CC(C(=O)OCC)C(=O)OCC | 1.47 |
| O=C(NC1CCCCC1)C(c1ccncc1)N(Cc1ccc(F)cc1)C(=O)c1ccccn1 (centres unmarked) | -5.49 |
| CCCCNc1c(-c2ccc(-c3ccc(C(C)=O)cc3)c(OC)c2)nc2cnccn12.O=C(O)C(F)(F)F | -52.3 |
| COc1cc(Cl)c(C)cc1NC(=O)COC(=O)c1cc(SC)ccc1Cl | 8.99 |
| COc1cccc(OCCn2cccc2/C=C2/C(=N)N3OC(C)=CC3=NC2=O)c1 | -23.5 |
| O=C(COc1ccc(Br)cc1)NCCCn1ccnc1 | -20.1 |
| Cc1ccc(Oc2nnc(-c3ccc(C)cc3)c3ccccc23)cc1 | 2.75 |
| COc1cc(NC(=O)CN2CCN(S(=O)(=O)c3ccc(C(C)C)cc3)CC2)cc(OC)c1 | -11.5 |
| CCc1nn2c(N3CCOCC3)cc(C)nc2c1-c1ccc(F)cc1 | 0.767 |
| CCC1CCCCN1CCCCOc1cccc(Cl)c1.O=C(O)C(=O)O (centres unmarked) | -72 |
| Cc1cccc(NC(=O)c2ccc(C)c(S(=O)(=O)N3CCCCC3)c2)n1 | -36.7 |
| O=C(Nc1nc2n(n1)C(c1ccccc1)CC(c1ccc(Cl)cc1)N2)c1ccco1 (centres unmarked) | -53.1 |
| CCN(CC)S(=O)(=O)c1ccc(NC(=O)CNC2CCCCC2)cc1.O=C(O)C(=O)O | -7.08 |
| CCOC(=O)c1c(NC=O)sc2c1CCC2 | -2.89 |
| CC(CN1C(C)CCCC1C)OC(=O)c1ccccc1Cl (centres unmarked) | -26.8 |
| Cc1ccc(CN2CCCC(C(=O)c3cccc(C(F)(F)F)c3)C2)o1 (centres unmarked) | -19.3 |
| CCOC(=O)C1=C(N)Oc2ccc3ccccc3c2C1c1cccnc1 (centres unmarked) | 0.98 |
| Cc1ccc(C#CC[N+](C)(C)CC#Cc2ccccc2)cc1.[Br-] | -75.9 |
| CC(=NCCN1CCN(C(=S)Nc2ccccc2)CC1)C1=C(O)CC(C)(C)CC1=O | -15.3 |
| Cc1cc(N2CCN(c3ccccc3Cl)CC2)n2cc(-c3ccccc3)nc2n1 | -53.9 |
